About 20 (0.9%) of roughly 2,300 compounds were called active. Only a selection was taken, and actives are over-represented in it overall. Unmarked numbers belong to inactive results.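 Rule for the calls: active = mean percent activation across replicates above the counterscreen hit cutoff of 9.17%; inactive = the rest.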

Sequence of Glucose-dependent insulinotropic receptor (Homo sapiens) (Q8TDV5 whole entry, looked up): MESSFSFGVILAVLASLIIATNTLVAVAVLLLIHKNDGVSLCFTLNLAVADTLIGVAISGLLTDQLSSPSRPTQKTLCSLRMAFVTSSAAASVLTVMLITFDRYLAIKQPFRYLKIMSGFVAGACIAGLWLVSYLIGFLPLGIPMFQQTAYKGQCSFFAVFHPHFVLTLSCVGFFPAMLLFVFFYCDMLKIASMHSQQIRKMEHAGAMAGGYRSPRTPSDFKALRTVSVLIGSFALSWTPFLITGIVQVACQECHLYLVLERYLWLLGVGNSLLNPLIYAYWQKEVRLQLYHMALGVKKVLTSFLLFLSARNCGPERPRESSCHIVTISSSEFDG

The assay has as its target Glucose-dependent insulinotropic receptor (Homo sapiens) (UniProt Q8TDV5). Briefly: GPR119 activators in beta-arrestin cells, confirmation, counter-screen for GPR151 activator project, cell-based, PathHunter beta-arrestin, luminescence, set 2 (AID 1508607).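 Note: 0% = median of sample wells and 100% = wells given EA reagent.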 The conditions noted are these: 90 min, at 11.2 µM, active compounds read high. (A counterscreen serves to expose hits that act by an unwanted route or on another target.)
As for `C[C@H]1CC[C@@H]2[C@@H](C)[C@H]3[C@H](CC4[C@@H]5CC=C6CC(O[C@@H]7O[C@H](CO)C(O[C@@H]8O[C@@H](C)[C@H](O)[C@@H](O)[C@H]8O)[C@H](O)[C@H]7O[C@@H]7O[C@@H](C)[C@H](O)[C@@H](O)[C@H]7O)CC[C@]6(C)[C@H]5CC[C@@]43C)N2C1` (stereo not given in full), the activation is 28.4% (active).
The figure for `COc1cccc(C2N(c3ccccn3)C(=O)C3CCCN32)c1` (stereo not given) is -1.97%; for `CC[n+]1c(/C=C/C=C2\N(C)c3ccccc3C2(C)C)n(-c2ccccc2)c2ccc(C)cc21` it is 2.58%; for `CCn1c(/C=C/C=C2\N(C)c3ccccc3C2(C)C)[n+](Cc2ccccc2)c2ccccc21` it is 15.3% (active).
Take `CCN1C(=O)c2ccccc2Sc2ccc(C(=O)N3CCC4(CC3)OCCO4)cc21`: the activation was 0.67%.
For `COc1ccc(CN2CCNCC2CCO)c(C)c1C` (stereo not given) the value was 0.92%; for `C[C@@H]1O[C@@H](O[C@H]2C[C@@H](O)[C@]3(CO)[C@H]4[C@H](O)C[C@]5(C)[C@@H](C6=CC(=O)OC6)CC[C@]5(O)[C@@H]4CC[C@]3(O)C2)[C@H](O)[C@H](O)[C@H]1O`, 18.4% (active).
Take `O=c1c2ccccc2nc(/C=C/c2ccccc2)n1-c1cccc(C(F)(F)F)c1`: the activation was 1.19%.
Turning to `O=C(NC(O)C(Cl)(Cl)Cl)c1ccccc1` (stereo not given), the activation was -0.61%.
For `CCc1ccc(NC(=O)CN2CC(c3ccccc3)CC2=O)cc1` (stereo not given) the value was 2.2%; for `Cc1cccc(C)c1-n1nnnc1C1(NCCc2c(C)[nH]c3ccccc23)CCCCC1`, -3.88%.
As to `COc1ccc2[nH]c(C)c(CCNCc3ccc(OC(F)(F)F)cc3)c2c1`, the activation is 0.78%.
On to `O=C(NCc1ccc(Cl)cc1)C(Cl)(Cl)Cl`, for which the activation is 1.33%.
`CC[n+]1c(/C=C/C=C2\N(C)c3ccccc3C2(C)C)n(-c2ccccc2)c2cc(Cl)ccc21`: the activation is 4.85%.
Turning to `COCCN1C(=S)NC2c3cccc(OC)c3OC1(C)C2C(=O)OC` (stereo not given), the activation is -2.57%.
